An excerpt weighted towards active compounds, which were near 4.8% of everything screened.
ssDAF-12 act – activates DAF-12 receptor from parasite S. stercoralis | HEK293 ssDAF-12/GRIP1 lit1-tk-luc reporter, luminescence; % of 3 µM dafachronic acid response | activation, % at 6.8 µM | 370,000 tested, 1% active | AID 652126;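 active = activation above the mean over all tested compounds plus 3 SD, cut at about 0.9% in these data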;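 also: 0% = DMSO-only wells and 100% = 3 µM delta7-dafachronic acid wells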
DAX1 inh-1 – inhibitors of human orphan nuclear receptor DAX1 (NR0B1) | P51843 | inhibition, % at 6.75 µM | AID 504766 | HEK293 Gal4-DAX1 luciferase reporter, luminescence | 340,000 tested, 0.99% active;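 active = inhibition above the mean over all tested compounds plus 3 SD, cut at about 4.2% in these data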;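 also: 0% = DAX1-transfected cells with DMSO and 100% = empty-vector control cells with DMSO; inhibition shows as a rise in luminescence from relieved DAX1 repression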
Target sequence (P51843 207-470 limits assumed): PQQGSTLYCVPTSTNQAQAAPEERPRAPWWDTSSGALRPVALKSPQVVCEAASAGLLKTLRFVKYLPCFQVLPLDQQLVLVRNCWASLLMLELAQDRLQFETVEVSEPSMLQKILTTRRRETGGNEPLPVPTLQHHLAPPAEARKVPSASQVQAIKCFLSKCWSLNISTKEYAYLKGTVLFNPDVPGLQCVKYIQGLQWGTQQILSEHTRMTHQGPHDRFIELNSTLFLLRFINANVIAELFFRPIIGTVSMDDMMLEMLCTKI
DAX1 inh-2 – blocks DAX1 repression of SF-1 activated StAR promoter. HEK293T StAR-luciferase reporter, SF-1/DAX-1 repression relief. 370,000 tested, 1.1% active. inhibition, % at 6.8 µM;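 active = inhibition above the mean over all tested compounds plus 3 SD, cut at about 3.6% in these data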;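 also: 0% = DAX-1 cells with DMSO and 100% = cells lacking DAX-1 with DMSO; higher inhibition means more luminescence from relief of DAX-1 repression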
SMARCA2 act – SMARCA2 function activation, primary screen | MG213 cells, MMTV-luciferase reporter, dexamethasone, overnight | activation, % at 9.1 µM | 370,000 tested, 1% active; in the data active = activation above about 7.8%;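 also: 0% = vehicle wells and 100% = reference activator wells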
hgDAF-12 ag – agonists of H. glycines DAF-12 nuclear receptor; HEK293 GAL4-hgDAF12 UAS-luciferase reporter, agonist luminescence; normalized to butyrate control; activation, % at 6.8 µM; 370,000 tested, 1.8% active; AID 687014;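 active = activation above a cutoff set at the mean of all screened compounds plus 3 SD, cut at about 10% in these data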;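 also: 0% = DMSO wells and 100% = sodium butyrate wells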
hcDAF-12 act – H. contortus DAF-12 activation, primary screen; activation, % at 6.8 µM; 370,000 tested, 1.4% active; HEK293 hcDAF-12 lit1-tk-luc reporter, luminescence; 0% DMSO, 100% Δ7-dafachronic acid; AID 652067;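 active = activation above the mean of all tested compounds plus 3 SD, cut at about 5.5% in these data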;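 also: 100% = response to 3 µM Δ7-dafachronic acid high control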
LXRb hcDAF ctr – activates human LXR-beta, counter-screen for hcDAF-12 agonists. shares compounds with hcDAF-12 act. HEK293 Gal4-LXR tk-luc reporter, luminescence, 24 h; normalized: DMSO 0%, positive control 100%. activation, % at 6.8 µM. 3,400 tested, under 10 active. AID 743027;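 active = mean percent activation of the reporter above a cutoff set as the average over tested compounds plus their standard deviation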
hcDAF12 conf – confirmation of H. contortus DAF-12 agonists. 3,400 tested, 61% active. activation, % at 6.8 µM. HEK293 hcDAF-12 lit1-tk-luc reporter, luminescence; % of Δ7-dafachronic acid response. AID 743032. shares compounds with hcDAF-12 act;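 active = mean activation across triplicate tests above the threshold derived from the earlier primary screen, cut at about 5.5% in these data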;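 also: 0% = DMSO only wells and 100% = 3 µM Δ7-dafachronic acid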
hgDAF12 ag – confirmation of H. glycines DAF-12 agonists; shares compounds with hgDAF-12 ag; HEK293 GAL4-hgDAF12 luciferase reporter, agonist mode; percent of butyrate response; activation, % at 6.8 µM; 3,300 tested, 80% active; AID 743050;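 active = mean activation over triplicate wells above the hit cutoff derived from the earlier primary screen, cut at about 11% in these data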;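 also: 0% = DMSO low control and 100% = 2 mM sodium butyrate high control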
LXRb DAF12 ctr – counter-screen for DAF-12 agonists: agonists of human LXR-beta | HEK293 Gal4-LXR luciferase reporter, 24 h | 3,300 tested, under 10 active | shares compounds with hgDAF-12 ag | activation, % at 6.8 µM;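 active = mean activation of the triplicate above a set limit carried over from the primary screen, none filed active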
Starred values were filed as active, the others as inactive; nt = not tested or not shown.

SMILES	ssDAF-12 act	DAX1 inh-1	DAX1 inh-2	SMARCA2 act	hgDAF-12 ag	hcDAF-12 act	LXRb hcDAF ctr	hcDAF12 conf	hgDAF12 ag	LXRb DAF12 ctr
COc1cccc(-c2nc(-c3ccc(Br)o3)no2)c1	2.0*	5.4*	4.4*	7	31*	7.6*	1	12*	23*	1
O=C(CSc1nc2ccccc2[nH]1)NN=Cc1c(F)cccc1Cl	0	nt	-1	2	0	1	nt	nt	nt	nt
Cc1cc2nc(-c3cccnc3SCC(=O)NCc3ccco3)[nH]c2cc1C	1.3*	-1	2	5	14*	11*	1	9.1*	25*	1
CC(C)c1[nH]nc2c1C(c1cccc(C(F)(F)F)c1)N(c1ccccc1)C2=O (stereo unspecified)	-2	nt	0	-1	-7	-1	nt	nt	nt	nt
O=C(COC(=O)c1ccccc1-n1cnnn1)c1ccccc1	-1	1	0	3	1	3	nt	nt	nt	nt
c1ccc(-c2cccc(-c3ccccc3)n2)cc1	-2	2	0	-1	0	-2	nt	nt	nt	nt
COc1ccc(-c2cc(-c3nnc(SCC(=O)N4CCOCC4)n3N)[nH]n2)cc1	-1	nt	0	0	3	-1	nt	nt	nt	nt
Cc1ccc(-c2nc3cc(N)ccc3o2)cc1Br	0	3	1	-1	15*	6.7*	2	8.0*	19*	1
C[C@@H]1CN([C@@H](C)CO)C(=O)CCCn2cc(nn2)CO[C@H]1CN(C)S(C)(=O)=O	-1	nt	1	-1	0	1	nt	nt	nt	nt
CCN(CCn1cccn1)C(=O)c1cc(COc2cc(C)ccc2C)on1	1.7*	2	4	7	14*	7.5*	1	5	12*	0
CCCC[C@H]1C2CC(OC(=O)Nc3cccc(F)c3)C(C2)[C@H]2CCCCN21 (stereo partly specified)	-1	nt	1	6	1	-2	nt	nt	nt	nt
Brc1ccccc1Cn1nnc(-c2ccc(N3CCOCC3)cc2)n1	-1	nt	-1	6	6	-2	nt	nt	nt	nt
CCc1ccc(-c2cc(C(=O)O)c3ccccc3n2)s1	1.1*	-1	2	5	17*	11*	1	9.1*	14*	1
COC(=O)[C@]12C[C@H](CC(=O)NCCc3ccccc3OC)C(=O)N(Cc3ccco3)C1=C[C@H](C1CCCC1)O[C@@H]2C	-1	nt	-1	-2	-5	-3	nt	nt	nt	nt
CN(C)/C=N/C1=C(C#N)C(c2cccs2)c2ccc3ccccc3c2O1 (stereo unspecified)	1.0*	1	-2	0	24*	9.4*	0	8.5*	14*	0
COc1cc(CNc2ccc(N3CCCC3)cc2)ccc1OCc1ccccc1F	nt	0	nt	nt	nt	nt	nt	nt	nt	nt
Cc1ccc(NC(=O)CSCc2ccco2)cc1	1.3*	1	0	7	17*	8.0*	1	4	13*	0
Cc1ccccc1-c1cccc2[nH]c3c(c12)CCN1C(=O)[C@H]2[C@H](C)ON(C)[C@H]2C[C@@H]31	-1	nt	-1	1	-1	-3	nt	nt	nt	nt
COc1ccc(CNc2nc3ccccc3s2)cc1OC	-1	-1	0	0	2	1	nt	nt	nt	nt
N=c1n(CC(=O)c2ccc(Br)cc2)c2ccccc2n1Cc1ccccc1	-1	0	-1	0	-2	-2	nt	nt	nt	nt
O=C(c1ccc(-c2ccc(Cl)cc2Cl)o1)N1CCOCC1	-1	4.4*	3	1	18*	0	nt	nt	12*	0
C/C(N)=C(/C#N)C(=O)CSc1nc2ccc(C)cc2[nH]1	1.4*	2	4.3*	8	17*	11*	1	7.1*	16*	1
COc1ccc(C2CC(=O)C(c3cc(OC)c(OC)c(OC)c3)=CN2Cc2ccccc2)cc1 (stereo unspecified)	0	nt	0	0	-5	-2	nt	nt	nt	nt
COc1ccc2c(c1)CCc1c-2n[nH]c1C(=O)NCCC(C)C	0	2	4.0*	1	15*	6.8*	1	4	17*	1
Cc1cc(C(=O)COC(=O)c2ccc(O)cc2)c(C)n1CC(F)(F)F	1	2	4.2*	2	15*	8.9*	1	7.3*	18*	1
SMILES	ssDAF-12 act	DAX1 inh-1	DAX1 inh-2	SMARCA2 act	hgDAF-12 ag	hcDAF-12 act	LXRb hcDAF ctr	hcDAF12 conf	hgDAF12 ag	LXRb DAF12 ctr
Clc1ccccc1Nc1nnc(-c2ccncc2)s1	1	-3	4.4*	1	17*	11*	1	6.7*	17*	1
COc1ccc(NC(=O)c2cc(-c3ccccc3Cl)no2)cc1	-1	0	0	-2	2	0	nt	nt	nt	nt
CCOC(=O)C1=C(N)c2ccccc2CC1C1CCCC1 (stereo unspecified)	-2	1	0	-2	2	0	nt	nt	nt	nt
O=C(Nc1ccc2cn[nH]c2c1)c1ccccc1F	1	2	3.9*	6	14*	7.8*	1	5	16*	1
O=[N+]([O-])c1ccccc1-c1nc(-c2ccc(Br)o2)no1	2.8*	3	4.5*	5	21*	15*	1	8.6*	18*	1
COc1cc(/C=C/C(=O)c2c(O)cc(C)oc2=O)cc(OC)c1O	0	1	0	-4	-1	-1	nt	nt	nt	nt
Cc1c[nH]c2cccc(-c3cc4ccccc4o3)c12	0	nt	0	-3	4	2	nt	nt	nt	nt
C=CCOC(=O)N[C@H](c1ccc(-c2ccccc2)cc1)[C@H](C)/C=C/CC(=O)OC	-2	nt	-1	-4	2	-1	nt	nt	nt	nt
COc1cccc(-c2nnc(-c3ccc(C)o3)o2)c1	0	0	4.1*	5	14*	5	nt	nt	19*	1
O=C(Nc1ccc2ccccc2c1)c1ccccc1F	1.6*	1	2	3	19*	14*	2	9.3*	23*	1
COc1ccc(-c2ncncc2-c2ccccc2)c(O)c1	-1	1	0	2	3	-2	nt	nt	nt	nt
